In the library only some 19% were active in any assay of this set; here they are far more common.
IL1B secr inh = inhibitors of inflammasome signaling (IL-1 beta secretion) | activity change, % at 57.5 µM | AID 743279 | THP-1 LPS/ATP IL-1B secretion, AlphaLISA, 16 h; hits give low values | hit rate 4.7% among 360,000; in the data active = activity change below about -50%; inconclusive = mostly about -30% to -49%
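THP-1 cells pretreated 1 hr with compounds (up to 57.5 uM final), then stimulated with LPS (250 ng/mL final) plus ATP (1.25 mM final); secreted IL-1B measured by AlphaLISA after 16 hr, decreased signal indicating inhibition.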
DT40 TDP1 no CPT = qHTS for Inhibitors of human tyrosyl-DNA phosphodiesterase 1 (TDP1): qHTS in cells in absence of CPT; DT40 Tdp1-/- hTDP1 cells, no CPT, ATP luminescence, 48 h; Potency, µM (doses to about 46.2 µM), for the others: at the highest dose activity change, negative = growth inhibition, usual class: inhibitors; hit rate 15% among 420,000; note: potency is the fitted concentration of half-maximal effect; nearly all actives have a fitted effect of over 55% in size
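Stably hTDP1-transfected Tdp1-null chicken DT40 cells were treated with library compounds minus camptothecin and grown for at least 48 hr at 37 °C, after which cellular ATP was quantified by luminescence.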
HT1080 IDH1KD tx = HT-1080 IDH1 knockdown cell toxicity (counter line) | HT-1080 IDH1 knockdown viability, ATP luminescence, 48 h | AID 686971 | Potency, µM (doses to about 46.1 µM), without a hit: at the highest dose activity, negative = toxicity, usual class: cytotoxic | hit rate 2% among 360,000;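 note: potency is the fitted concentration of half-maximal effect; 0% = DMSO wells and -100% = cell-free medium wells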
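Knockdown cells (IDH1KD HT-1080) received compounds 2 h after plating at 750 cells/well and were kept 48 h at 37 °C in 5% FBS RPMI. A CellTiter-Glo luminescence read gave % activity for curve fitting.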
HT1080NT lethal = kills 2HG-producing HT-1080-NT fibrosarcoma cells. AID 686970. HT-1080-NT fibrosarcoma viability, CellTiter-Glo ATP luminescence, 48 h. hit rate 1.6% among 360,000. Potency, µM (doses to about 46.1 µM), for inactives: top-dose activity, negative = less viability, actives largely listed as cytotoxic;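 note: NT is the 2HG producing partner of a matched IDH1 knockdown line; potency is the fitted concentration of half-maximal effect; 0% = DMSO-treated cells and -100% = media-only wells without cells; nearly all actives have a fitted effect of over 55% in size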
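Viability of the 2HG-overproducing fibrosarcoma line after 48 hours of compound exposure at 37 degrees C was determined by luminescence with CellTiter-Glo, and concentration-effect curves were then fitted and categorized.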
TDP1 cell CPT = growth inhibition of DT40 Tdp1-/-;hTDP1 cells with camptothecin (screen for TDP1 inhibitors); chicken DT40 Tdp1-/-;hTDP1 cells + 20 nM CPT, ATP luminescence, 48 h; Potency, µM (series often up to 46.2 µM), without a hit: top-dose activity change, negative = growth inhibition, hits mostly inhibitors; hit rate 12% among 420,000; AID 686979; note: potency is the fitted concentration of half-maximal effect; nearly all actives have a fitted effect of over 55% in size
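Cell growth measured by CellTiter-Glo luminescence after a minimum 48 h, 37 C compound exposure with 20 nM CPT in Tdp1-knockout DT40 cells stably expressing hTDP1, seeded 400/well; qHTS titration format.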
ELG1 DNA repair = inhibitors of ELG1-dependent DNA repair in HEK293T cells; HEK293T ELG1-luciferase reporter, luminescence, 16 h; DNA damage induced by 5-fluorouridine; Potency, µM (series often up to 46.1 µM), for inactives: at the highest dose activity change, negative = inhibition, usual class: inhibitors; hit rate 2.3% among 330,000; AID 504467; note: potency is the fitted concentration of half-maximal effect; nearly all actives have a fitted effect of over 55% in size
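Overnight (16 hr) co-exposure of 2,000 cells/well to 5-fluorouridine and compound at 37 °C preceded detection. Luciferase was quantified via ONE-Glo luminescence; loss of signal denotes inhibition.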
Active calls of the source: *; i = inactive; ? = inconclusive; / = no result given; [ ] = dose if it differs, or a comment. Unless noted, calls come from the whole dose curve; as a rule, active = well fitted curve in the direction sought with a large enough effect; inconclusive = small, poorly fitted or top-dose-only effect, or another doubt; inactive = no such curve, though single readings can be large; an effect the other way counts as inactive or inconclusive. Unless noted, % is set by controls: 0 for no effect and ±100 for the full control effect.

SMILES	IL1B secr inh	DT40 TDP1 no CPT	HT1080 IDH1KD tx	HT1080NT lethal	TDP1 cell CPT	ELG1 DNA repair
CC(C)N1CCN(C(=O)c2cnn(-c3nccc(-c4ccc5c(c4)OCO5)n3)c2-c2ccco2)CC1	/	?	/	/	-1.4%[9.04 µM]	/
O=C(Nc1ccc(Cl)c(Cl)c1)Nc1ccc(N2CCCC2)c(S(=O)(=O)Nc2ccccc2Cl)c1	-52.4*	4.11µM*	13µM*	?	3.26µM*	?
COCCNC(=O)c1onc(CCl)c1C(=O)OC	47.0	?	-0.6%	2.9%	?	5.9%
Cn1c(CNc2ccc(Cl)cc2)nnc1SCc1ccccc1	?	-22.0%	-7.8%	-5.8%	-29.5%	-2.8%
CC1CC(C)CN(S(=O)(=O)c2cccc(C(=O)N3CCN(c4ccc(F)cc4)CC3)c2)C1 (stereo unspecified)	-21.5	20.6µM*	-23.2%	-2.2%	?	-23.7%
Cc1nc(-c2ccc(NC(=O)c3ccccc3)cc2)cs1	0.0	?	?	?	18.4µM*	?
CC[C@]12c3[nH]c4cc(-c5ccco5)ccc4c3CCN1C(=O)[C@@H](CC(=O)NCC13CC4CC(CC(C4)C1)C3)C[C@@H]2C(=O)N1CCN(C(=O)C2CC2)CC1	?	23.1µM*	?	-21.8%	?	?
COC(=O)c1ccc(COC(=O)C(NC(=O)Cc2ccccc2)C(C)C)cc1 (stereo unspecified)	11.8	16.4µM*	6.0%	5.3%	-27.3%	-1.6%
CCCN(C(=O)CSCC(=O)Nc1ccc(OC)cc1)c1c(N)n(Cc2ccccc2)c(=O)[nH]c1=O	2.6	-4.0%	0.6%	-4.8%	10.6%	8.9%
Cc1nc(NC(=O)c2ccccc2)sc1-c1csc(N)n1	0.0	?	?	-19.1%	?	17.1%
CS(=O)(=O)Nc1cccc(NC(=O)C2Cc3c(-c4cccc(F)c4)ccnc3O2)c1 (stereo unspecified)	-10.3	3.26µM*	?	2.06µM*	5.17µM*	/
CSc1nnc2n(C)c3c(c(=O)n12)C1(CCCC1)Cc1ccccc1-3	1.3	25.9µM*	-9.4%	-10.6%	?	4.8%
CC1=C(C)C(=O)C(N2CCOCC2)=CC1=O	13.5	14.6µM*	-4.6%	-4.8%	16.4µM*	?
CC(=O)N1CCC(N(CCCOC(C)C)S(=O)(=O)c2ccc([N+](=O)[O-])cc2)CC1	-14.8	-9.9%	0.0%	1.9%	-26.1%	16.9%
CCO[C@@H]1OC(C(=O)N2CCN(Cc3ccc4c(c3)OCO4)CC2)=C[C@H](C)[C@H]1CCCO	-2.8	?	2.6%	-1.3%	-6.8%	11.0%
CCOC(=O)c1ccc(CN(Cc2ccccc2C)S(=O)(=O)c2ccc(F)c(C(=O)Nc3cccc(OC)c3)c2)cc1	/	-16.2%	/	/	0.4%	/
Cn1cc(-c2nc3cnc(Oc4cccc(Cl)c4)nc3n(CCC#N)c2=O)c2ccccc21	/	2.5%	/	/	19.8%	/
CC1=NN(c2ccccc2)C(=O)C1(C)C	16.8	4.5%	11.4%	11.3%	5.1%	2.4%
COc1ccc(C(=O)NNC(=S)NC(=O)c2ccc(OC)cc2)cc1	65.6	?	?	?	16.4µM*	-24.8%
CN1CCN(S(=O)(=O)c2ccc(Oc3ccc(F)c(Cl)c3)nc2)CC1	-16.6	-10.9%	1.5%	6.2%	-1.4%	0.3%
COc1ccc(CCNC(=O)Cc2ccccc2)cc1OC	-0.8	9.5%	7.2%	-4.1%	0.9%	9.6%
C=CCN(c1ccccc1)S(=O)(=O)c1cccc(C(=O)Nc2ncccc2O)c1	-10.0	-18.3%	-1.8%	-9.6%	-12.8%	-4.7%
COc1ccc(C)cc1NC(=O)NCc1ccc2c(c1)CCN2C(=O)c1ccccc1	/	20.6µM*	/	/	23.1µM*	/
COc1cc2c(cc1OC)CN(C(=O)CCCN1C(=O)c3ccccc3C1=O)CC2	44.9	-17.3%	-7.3%	4.7%	-11.4%	-21.0%
CC(=O)c1cnc2nc(SCc3cccc(C)c3)nn2c1C	-12.5	14.6µM*	5.9%	4.0%	?	23.2%
SMILES	IL1B secr inh	DT40 TDP1 no CPT	HT1080 IDH1KD tx	HT1080NT lethal	TDP1 cell CPT	ELG1 DNA repair
O=C(Nc1ncccc1O)c1ccc2ccccc2c1	46.6	1.6%	-11.1%	-1.8%	-14.2%	?
O=C(CCC1N=C2c3ccccc3N=C(SCC(=O)Nc3ccc(F)cc3)N2C1=O)NCc1ccco1 (stereo unspecified)	/	?	/	/	-0.1%	/
Cc1ccc(C)c(Nc2nc3nonc3nc2Nc2cccc(C)c2C)c1	/	2.91µM*	/	/	3.66µM*	/
CCOc1cc(C(=O)Nc2ccc(-c3nc4ccccc4s3)cc2Cl)cc(OCC)c1OCC	/	23.1µM*	/	/	?	/
OC(COc1cc(Cl)c(Cl)cc1Cl)CN1CCN(c2ncccn2)CC1 (stereo unspecified)	-16.2	?	-0.8%	6.6%	18.4µM*	?
CCCn1nc(C(=O)NNC(=O)c2cccc(S(=O)(=O)NC(C)C)c2)c2ccccc2c1=O	i	-8.5%	?	11.5%	-11.2%	?
Nc1sc(Cc2ccccc2)cc1C(=O)NC1CCCCC1	-18.0	14.6µM*	-15.0%	-10.9%	?	/
Cc1ccc2nc(-c3ccco3)c(CC3CCCCC3)n2c1	-16.9	10.3µM*	?	?	13µM*	/
Cc1cccc(C)c1N1CCN(c2ccc3nnc(C(F)(F)F)n3n2)CC1	-18.7	20.6µM*	?	?	20.6µM*	?
COc1ccc(Cn2c(-c3ccc(Br)cc3)c[n+]3ccccc23)cc1	-61.1*	2.06µM*	?	?	1.84µM*	?
CN(C)c1cccc(NC(=O)C2Cc3c(-c4ccc(Cl)cc4)ccnc3O2)c1 (stereo unspecified)	-28.2	?	?	?	?	/

Compound activity (PubChem BioAssay)
